The structures appear in SMILES notation. Results filed as inconclusive are left out. The source made the active and inactive calls. Rule for the calls: active = hit-call score of the fitted dose curve at least 0.9, where 1 is the maximum; inconclusive = response in the unintended direction; inactive = score below 0.9.

Sequence of Oxysterols receptor LXR-beta (Homo sapiens) (P55055 whole entry, looked up, the tested form may be a part): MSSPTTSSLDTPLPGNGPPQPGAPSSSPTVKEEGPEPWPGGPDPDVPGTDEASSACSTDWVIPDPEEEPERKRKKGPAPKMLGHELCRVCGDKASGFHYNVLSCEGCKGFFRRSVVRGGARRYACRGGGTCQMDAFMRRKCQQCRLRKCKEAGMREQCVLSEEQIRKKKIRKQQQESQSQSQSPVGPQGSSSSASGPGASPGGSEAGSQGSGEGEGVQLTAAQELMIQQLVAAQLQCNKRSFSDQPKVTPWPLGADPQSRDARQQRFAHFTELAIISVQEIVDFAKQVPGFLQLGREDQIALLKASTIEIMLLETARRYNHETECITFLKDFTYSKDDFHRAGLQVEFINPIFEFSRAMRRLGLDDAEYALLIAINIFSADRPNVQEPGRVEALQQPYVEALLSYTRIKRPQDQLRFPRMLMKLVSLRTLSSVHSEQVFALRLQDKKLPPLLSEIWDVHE
Sequence of Hepatocyte nuclear factor 4-alpha (Homo sapiens) (P41235 whole entry, looked up): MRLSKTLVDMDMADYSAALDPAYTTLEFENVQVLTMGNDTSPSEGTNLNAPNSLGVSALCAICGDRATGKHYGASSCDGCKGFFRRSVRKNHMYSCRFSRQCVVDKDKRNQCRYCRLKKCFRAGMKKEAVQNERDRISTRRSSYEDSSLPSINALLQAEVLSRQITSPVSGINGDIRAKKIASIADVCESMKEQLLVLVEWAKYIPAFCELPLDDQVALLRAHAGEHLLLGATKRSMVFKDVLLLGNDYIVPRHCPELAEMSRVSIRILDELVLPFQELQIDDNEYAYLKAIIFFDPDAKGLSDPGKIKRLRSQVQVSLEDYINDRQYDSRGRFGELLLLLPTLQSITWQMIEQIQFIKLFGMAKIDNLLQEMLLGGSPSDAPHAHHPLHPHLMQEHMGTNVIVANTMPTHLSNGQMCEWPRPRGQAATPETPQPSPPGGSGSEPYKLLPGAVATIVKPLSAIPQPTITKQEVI
Sequence of Oxysterols receptor LXR-alpha (Homo sapiens) (Q13133 whole entry, looked up, the tested form may be a part): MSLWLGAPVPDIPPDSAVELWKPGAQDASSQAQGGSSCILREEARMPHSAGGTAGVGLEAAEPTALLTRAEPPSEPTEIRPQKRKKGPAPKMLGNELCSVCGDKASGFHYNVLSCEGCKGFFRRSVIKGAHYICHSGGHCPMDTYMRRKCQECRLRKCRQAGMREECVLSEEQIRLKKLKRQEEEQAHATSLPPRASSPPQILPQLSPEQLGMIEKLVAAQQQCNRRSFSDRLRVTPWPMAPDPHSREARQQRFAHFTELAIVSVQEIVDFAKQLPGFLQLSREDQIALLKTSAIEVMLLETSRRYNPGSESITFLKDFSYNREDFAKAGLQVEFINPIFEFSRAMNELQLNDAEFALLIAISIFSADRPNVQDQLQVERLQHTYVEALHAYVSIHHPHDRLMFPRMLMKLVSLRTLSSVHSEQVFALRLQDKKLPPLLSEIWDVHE

In one assay the target is Oxysterols receptor LXR-alpha (Homo sapiens) (UniProt Q13133). As to the kind of experiment: ATG_LXRa_TRANS: Attagene TRANS-FACTORIAL HepG2 Assay for human Liver X Receptor alpha (LXRa) (AID 2282980). The following applies: HepG2 Attagene TRANS reporter, LXRa transactivation. The procedure, abridged:
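In this multiplexed TRANS system, compounds act on HepG2 cells carrying GAL4-UAS reporter units and a receptor-GAL4 fusion for 24 h. Induced reporter RNA is amplified, fluorescently labelled and sized by capillary electrophoresis, with DMSO as baseline.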
`CC1C(C)(C)C2=C(C(=O)CCC2)C1(C)C` (centres undefined): the compound was called inactive.

Regarding `CN(C)c1ccc2nc3ccc(=[N+](C)C)cc-3sc2c1`, the result was inactive.

Take `C=C(C)OC(C)=O`: the compound was classed as inactive.

In the case of `CCC(=O)C1CC(C(C)C)CC=C1C` (centres undefined), the outcome was inactive.

Turning to `CCN(CC)c1cccc(C)c1`, the compound was called inactive.

With `Cn1ccnc1`, the compound was classed as inactive.

For `CC1=CC(C)C(C=O)CC1` (centres undefined), the outcome was inactive.

With `CCc1cccc(C)c1N`, the outcome was inactive.

Regarding `O=C(O)c1cc(O)c2ccccc2c1O`, the outcome was inactive.

In the case of `CCOC(=O)C1=NN(c2ccc(Cl)cc2Cl)C(C)(C(=O)OCC)C1` (centres undefined), the outcome was inactive.

As to `CC(C)c1cccc(C(C)C)c1N`, the result was inactive.

Take `CCCCC(CC)COC(=O)/C=C/c1ccc(OC)cc1` (centres undefined): the result was inactive.

As to `CC(C)(c1ccccc1)c1ccc(Nc2ccc(C(C)(C)c3ccccc3)cc2)cc1`, the call was inactive.

Consider `COC(=O)CC(C)CCC=C(C)C` (centres undefined), for which the compound was called inactive.

For `Fc1ccc(Br)cc1`, the result was inactive.

For `O=C(Cl)c1c(Cl)c(Cl)c(C(=O)Cl)c(Cl)c1Cl`, the result was inactive.

In the case of `CC(C)(CO)C(O)C(=O)NCCCO` (centres undefined), the call was inactive.

Another assay has as its target Oxysterols receptor LXR-beta (Homo sapiens) (UniProt P55055). As to the kind of experiment: ATG_LXRb_TRANS: Attagene TRANS-FACTORIAL HepG2 Assay for human Liver X Receptor beta (LXRb) (AID 2282981). To be noted: HepG2 Attagene TRANS GAL4-LXRb reporter, mRNA. Summed up:
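After 24 h of chemical treatment, transfected HepG2 cells yield total RNA; reporter cDNA is PCR-amplified, FAM-labelled, HpaI-cut and run on capillary electrophoresis. Signal reflects chimeric LXRb-Gal4 activity on GAL4-UAS reporters.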
Consider `CC(CCC(=O)O)(c1ccc(O)cc1)c1ccc(O)cc1`, for which the compound was classed as inactive.

For the compound `CC1C(C)(C)C2=C(C(=O)CCC2)C1(C)C` (centres undefined), the compound was called inactive.

For `CN(C)c1ccc2nc3ccc(=[N+](C)C)cc-3sc2c1`, the compound was called inactive.

Regarding `C=C(C)OC(C)=O`, the compound was classed as inactive.

`[Cl][Sc]([Cl])[Cl]`: the compound was classed as inactive.

Turning to `CC(Cl)COP(=O)(OCC(C)Cl)OCC(C)Cl` (centres undefined), the compound was classed as inactive.

Regarding `COc1ccc(C(=O)/C(Br)=C\C(=O)O)cc1`, the compound was classed as inactive.

For the compound `CCOC(=O)/C=C\C(=O)OCC`, the outcome was inactive.

As to `CCN(CC)c1cccc(C)c1`, the outcome was inactive.

With `CC1=CC(C)C(C=O)CC1` (centres undefined), the compound was called inactive.

On to `O=C(O)c1cc(O)c2ccccc2c1O`, for which the outcome was inactive.

`Cc1c(O)cccc1O`: the result was inactive.

In the case of `CC(C)c1cccc(C(C)C)c1N`, the call was inactive.

Regarding `CCCCCCOC(=O)CCCCC(=O)OCCCCCC`, the compound was classed as inactive.

As to `CC(C)(c1ccccc1)c1ccc(Nc2ccc(C(C)(C)c3ccccc3)cc2)cc1`, the call was inactive.

With `c1ccc2cnccc2c1`, the compound was classed as inactive.

In the case of `COC(=O)CC(C)CCC=C(C)C` (centres undefined), the compound was called inactive.

Consider `Fc1ccc(Br)cc1`, for which the compound was called inactive.

Another assay deals with Hepatocyte nuclear factor 4-alpha (Homo sapiens) (UniProt P41235). As to the kind of experiment: ATG_HNF4a_TRANS: Attagene TRANS-FACTORIAL HepG2 Assay for human Hepatocyte Nuclear Factor 4 alpha (HNF4a) (AID 2282982). The following applies: HepG2 HNF4a transactivation reporter, mRNA readout. Summed up:
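Multiplexed reporter assay: transfected HepG2, 24 h exposure, total RNA → oligo(dT) RT → PCR → 6-FAM extension → HpaI digest → CE fluorescence. DMSO = negative control.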
On to `CC(CCC(=O)O)(c1ccc(O)cc1)c1ccc(O)cc1`, for which the compound was classed as inactive.

`C=C(C)OC(C)=O`: the call was inactive.

As to `[Cl][Sc]([Cl])[Cl]`, the call was inactive.

On to `CC(=O)OC1CCCCC1`, for which the compound was called inactive.

Consider `COc1ccc(C(=O)/C(Br)=C\C(=O)O)cc1`, for which the call was inactive.

For `CCN(CC)c1cccc(C)c1`, the compound was called inactive.

Regarding `Cn1ccnc1`, the result was inactive.

For the compound `CCCCNC(=S)NCCCC`, the call was inactive.

For `CC1=CC(C)C(C=O)CC1` (centres undefined), the call was inactive.

On to `CCc1cccc(C)c1N`, for which the result was inactive.

Consider `O=C(O)c1cc(O)c2ccccc2c1O`, for which the compound was called inactive.

As to `CCOC(=O)C1=NN(c2ccc(Cl)cc2Cl)C(C)(C(=O)OCC)C1` (centres undefined), the compound was classed as inactive.

Turning to `CO[Si](C)(C)OC`, the outcome was inactive.

Turning to `Cc1c(O)cccc1O`, the call was inactive.

For the compound `O=S(=O)(O)c1ccc(Nc2nc(Nc3ccc(C=Cc4ccc(Nc5nc(Nc6ccc(S(=O)(=O)O)cc6)nc(N(CCO)CCO)n5)cc4S(=O)(=O)O)c(S(=O)(=O)O)c3)nc(N(CCO)CCO)n2)cc1`, the call was inactive.

For the compound `CC(C)c1cccc(C(C)C)c1N`, the outcome was inactive.

For the compound `C=C(C)C1CC=C(C)C(OC(C)=O)C1` (centres undefined), the compound was classed as inactive.

As for `CCCCC(CC)COC(=O)/C=C/c1ccc(OC)cc1` (centres undefined), the outcome was inactive.

In the case of `C=Cc1ccc(OC(C)=O)cc1`, the result was inactive.

On to `c1ccc2cnccc2c1`, for which the compound was called inactive.

For the compound `C=C(C)C(=O)OCCCCCCCCCCCC`, the outcome was inactive.

Consider `COC(=O)CC(C)CCC=C(C)C` (centres undefined), for which the outcome was inactive.

System in the next assay: not listed separately
As to the kind of experiment: ATG_M_06_TRANS: Attagene TRANS-FACTORIAL HepG2 Assay for M06 Transcription Factor (Internal Marker) (AID 2282983).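 Note: reporter transcript level by RT-PCR then capillary electrophoresis fluorescence.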 To be noted: HepG2 Attagene TRANS M06 internal marker reporter. The procedure, abridged:
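Multi-reporter-transfected HepG2, 24 h treatment; reporter transcripts quantified via RT-PCR, primer-extension labelling and CE. DMSO-normalized gain-of-signal fit.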
Consider `CC(CCC(=O)O)(c1ccc(O)cc1)c1ccc(O)cc1`, for which the result was inactive.

Take `CN(C)c1ccc2nc3ccc(=[N+](C)C)cc-3sc2c1`: the compound was called inactive.

Turning to `C=C(C)OC(C)=O`, the outcome was inactive.

Regarding `CC(=O)OC1CCCCC1`, the compound was classed as inactive.

Take `CCC(=O)C1CC(C(C)C)CC=C1C` (centres undefined): the outcome was inactive.

As to `COc1ccc(C(=O)/C(Br)=C\C(=O)O)cc1`, the compound was called inactive.

As to `CCCCNC(=S)NCCCC`, the outcome was inactive.

As for `CC1=CC(C)C(C=O)CC1` (centres undefined), the compound was called inactive.

As to `O=C(O)c1cc(O)c2ccccc2c1O`, the result was inactive.

Regarding `CO[Si](C)(C)OC`, the compound was called inactive.

Take `CCCC(C)C(=O)OCC` (centres undefined): the result was inactive.

Regarding `O=S(=O)(O)c1ccc(Nc2nc(Nc3ccc(C=Cc4ccc(Nc5nc(Nc6ccc(S(=O)(=O)O)cc6)nc(N(CCO)CCO)n5)cc4S(=O)(=O)O)c(S(=O)(=O)O)c3)nc(N(CCO)CCO)n2)cc1`, the call was inactive.

As for `CC(C)c1cccc(C(C)C)c1N`, the compound was classed as inactive.

`CCCCCCOC(=O)CCCCC(=O)OCCCCCC`: the outcome was inactive.

Take `CCCCC(CC)COC(=O)/C=C/c1ccc(OC)cc1` (centres undefined): the call was inactive.

For the compound `COC(OC)(C(=O)c1ccccc1)c1ccccc1`, the call was inactive.

Turning to `C=Cc1ccc(OC(C)=O)cc1`, the result was inactive.

Regarding `CC(C)(c1ccccc1)c1ccc(Nc2ccc(C(C)(C)c3ccccc3)cc2)cc1`, the call was inactive.

For the compound `c1ccc2cnccc2c1`, the compound was called inactive.

On to `O=C(Cl)c1c(Cl)c(Cl)c(C(=O)Cl)c(Cl)c1Cl`, for which the result was inactive.

In the case of `CC(C)(CO)C(O)C(=O)NCCCO` (centres undefined), the compound was classed as inactive.

System in another assay: not listed separately
As to the kind of experiment: ATG_M_32_TRANS: Attagene TRANS-FACTORIAL HepG2 Assay for M32 Transcription Factor (Internal Marker) (AID 2282984).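 Note: transcript level of a background control reporter unit measured by RT-PCR and capillary electrophoresis.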 The following applies: HepG2 Attagene TRANS M32 internal marker reporter. The procedure, abridged: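 Cell-based TRANS-format assay in HepG2: exogenous chimeric GAL4 reporter units transiently expressed, compounds applied 24 h. Reporter mRNA detected by RT-PCR plus capillary electrophoresis; this readout is an internal background marker.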
As to `CC(CCC(=O)O)(c1ccc(O)cc1)c1ccc(O)cc1`, the compound was classed as inactive.

`CC1C(C)(C)C2=C(C(=O)CCC2)C1(C)C` (centres undefined): the compound was called inactive.

Take `C=C(C)OC(C)=O`: the call was inactive.

As to `CC(Cl)COP(=O)(OCC(C)Cl)OCC(C)Cl` (centres undefined), the call was inactive.

Turning to `CC(=O)OC1CCCCC1`, the result was inactive.

In the case of `COc1ccc(C(=O)/C(Br)=C\C(=O)O)cc1`, the compound was classed as inactive.

As for `CCCCC1C(=O)N(c2ccccc2)N(c2ccccc2)C1=O`, the compound was called inactive.

For `CCOC(=O)/C=C\C(=O)OCC`, the compound was classed as inactive.

In the case of `CCN(CC)c1cccc(C)c1`, the result was inactive.

As to `Cn1ccnc1`, the outcome was inactive.

For the compound `CCCCNC(=S)NCCCC`, the compound was classed as inactive.

Turning to `CC1=CC(C)C(C=O)CC1` (centres undefined), the call was inactive.

In the case of `CCc1cccc(C)c1N`, the outcome was inactive.

With `O=C(O)c1cc(O)c2ccccc2c1O`, the call was inactive.

As for `CCOC(=O)C1=NN(c2ccc(Cl)cc2Cl)C(C)(C(=O)OCC)C1` (centres undefined), the result was inactive.

`CO[Si](C)(C)OC`: the call was inactive.

Turning to `O=S(=O)(O)c1ccc(Nc2nc(Nc3ccc(C=Cc4ccc(Nc5nc(Nc6ccc(S(=O)(=O)O)cc6)nc(N(CCO)CCO)n5)cc4S(=O)(=O)O)c(S(=O)(=O)O)c3)nc(N(CCO)CCO)n2)cc1`, the result was inactive.

Regarding `CC(C)c1cccc(C(C)C)c1N`, the compound was classed as inactive.

On to `C=C(C)C1CC=C(C)C(OC(C)=O)C1` (centres undefined), for which the compound was called inactive.

On to `CCCCC(CC)COC(=O)/C=C/c1ccc(OC)cc1` (centres undefined), for which the call was inactive.

As to `COC(OC)(C(=O)c1ccccc1)c1ccccc1`, the call was inactive.

With `CCC1(C)C(=O)N(Cl)C(=O)N1Cl` (centres undefined), the result was inactive.

With `C=Cc1ccc(OC(C)=O)cc1`, the compound was classed as inactive.

On to `C=C(C)C(=O)OCCCCCCCCCCCC`, for which the outcome was inactive.

Take `COC(=O)CC(C)CCC=C(C)C` (centres undefined): the result was inactive.

`Fc1ccc(Br)cc1`: the result was inactive.

(Values after PubChem BioAssay (EPA / NIEHS).)
